Screens (PubChem)
BH1578 lux ind: induces V. cholerae light production without autoinducers | activation, % at 18.7 µM | 0.16% of 350,000 active | V. cholerae BH1578 lux reporter, luminescence, 6 h; in the data active means activation mostly above about 9.7%, no sharp cut-off
3CLpro inhibitor: SARS-CoV 3CLpro protease inhibition; recombinant SARS-CoV 3CLpro, quenched FRET peptide cleavage; 0.14% of 290,000 active; P0C6X7; inhibition, % at 6 µM; AID 1706; in the data active means inhibition above about 12%
SSB-PriA inh: blocks PriA binding to SSB C-terminal tail. AlphaScreen SSBct-PriA binding, biotinylated peptide. 0.6% of 430,000 active. inhibition, % at 33 µM; in the data active means inhibition mostly above about 37%, no sharp cut-off; inactive means mostly below about 20%;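 further: plate controls were negative control peptide for no effect and reference peptide for full effect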
PrP 5UTR inh: inhibition of PrP 5' UTR reporter expression | cell-based PrP 5' UTR mRNA reporter, plate reader | 0.35% of 340,000 active | inhibition, % (test concentration not listed) | AID 488862; in the data active means inhibition above about 52%; further: 0 = median of the neutral control wells
PrPC surface inh: inhibitors of human cell surface prion protein PrPC. TR-FRET read-out. 0.43% of 370,000 active. inhibition, % at 13.8 µM. AID 720596; in the data active means inhibition above about 24%; further: 0% = median of the test wells and 100% = reference compound wells
PfHsp40 yeast: rescue of PfHsp40-mediated yeast toxicity | 0.68% of 340,000 active | AID 504582 | S. cerevisiae expressing PfHsp40, growth rescue, ATP luminescence | growth rescue, % at 12.5 µM; in the data active means growth rescue above about 28%, passing the limit was not always enough;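 further: yeast W303a lacking pdr1 and pdr3 grown in galactose medium; growth measured after three days at 30 °C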
Active calls of the source: *; i = inactive; nt = not tested or not shown; + = active, no number; ! = a repeat was not active. Most compounds without a hit are left out; they make up all but 1.6% or so of the library.

SMILES	BH1578 lux ind	3CLpro inhibitor	SSB-PriA inh	PrP 5UTR inh	PrPC surface inh	PfHsp40 yeast
CCOC(=O)Cn1c(=NC(=O)C2=COCCO2)sc2cc(C(=O)OCC)ccc21	nt	nt	-4.0	nt	nt	nt
O=C(c1ccco1)c1ccc(CNC(=O)[C@@H]2COc3ccccc3O2)s1	nt	nt	-14.0	nt	nt	nt
C#CCOCCOCCOCCNc1nc(N2CCN(C(=O)CCCCCCCCCCNC(=O)Cn3cc(CCCCCN)nn3)CC2)nc(N2CCN(C(=O)CCCCCCCCCCNC(=O)Cn3cc(C[C@@H](C)O)nn3)CC2)n1	-0.4	nt	-3.8	-19.3	nt	38.3*
CCOC(=O)CNC(=O)CSC1=NS(=O)(=O)c2ccccc2N1	nt	nt	-29.0	nt	nt	nt
CC(C)n1cc(C(N)=NO)c(=O)n(Cc2ccccc2)c1=O	nt	nt	1.1	nt	nt	nt
Cc1ccc(OCCC(=O)Nc2ccc3c(c2)OCO3)cc1	-0.5	nt	-2.1	-1.9	2.0	0.0
Cn1cnnc1SCC(=O)N1CCCCC1	nt	nt	26.0	nt	nt	nt
Cn1cccc1-c1cc(C(=O)NN=Cc2ccccc2Cl)[nH]n1	nt	nt	39.9*	nt	nt	nt
Cc1ccc2[nH]c(=O)c(CN(Cc3ccco3)C(=O)c3cccs3)cc2c1	nt	-3.5	nt	nt	nt	nt
O=C(O)CCC(=O)N(Cc1ccccc1)Cc1cn(-c2ccccc2)nc1-c1cccs1	nt	nt	-6.0	nt	nt	nt
C=CCOc1cccc(C2C(=C(O)c3ccc(Cl)cc3)C(=O)C(=O)N2CCN2CCOCC2)c1 (stereo unspecified)	nt	nt	-1.2	nt	nt	nt
C[C@@H]1CC[C@H]2[C@@H](C)C(=O)O[C@@H]3O[C@@]4(C)CC[C@@H]1[C@]32OO4	-0.4	-2.2	-11.2	-17.6	-2.6	103.9*
CCCCc1ccc(NC(=O)c2cc(=O)c(OC)cn2C)cc1	nt	nt	5.0	nt	nt	nt
COc1ccc(CC(=O)Nc2nc(-c3cc(Cl)ccc3Cl)cs2)cc1	nt	nt	-5.0	nt	nt	nt
CCCc1cc(=O)[nH]c(-n2nc(C)cc2NC(=O)C(C)(C)CCl)n1	nt	nt	44.0*	nt	nt	nt
Cc1onc(-c2ccccc2)c1C(=O)NNC(=S)NC(=O)c1ccc2c(c1)OCO2	-1.1	-2.1	6.3	-20.4	-6.6	48.5*
CCCCCNC(=O)C(=O)Nc1ccccc1OC	nt	nt	-27.0	nt	nt	nt
COc1ccc(-c2csc(NC(=O)c3ccccc3F)c2C(=O)O)cc1	-0.5	8.9	-14.4	-23.0	11.9	309.8*
C[C@@H]1CCC2[C@@H](C)C(=O)O[C@@H]3OC4(C)CCC1[C@@]23OO4 (stereo partly specified)	nt	nt	-4.6	nt	nt	nt
COc1ccccc1-n1ncc2c(C)nnc(SCC(=O)NCc3ccccc3Cl)c21	nt	nt	89.0*!	nt	nt	nt
Cn1cccc1[C@@H](O)CCNS(=O)(=O)c1cccnc1	nt	nt	-3.0	nt	nt	nt
O=C(Cn1cnc(-c2ccccc2)cc1=O)N1CCc2ccccc2C1	nt	nt	-12.0	nt	nt	nt
C#CCOCCOCCOCCNc1nc(N2CCN(C(=O)CCCCCCCCCCNC(=O)[C@@H](CCSC)n3cc(CCO)nn3)CC2)nc(N2CCN(C(=O)CCCCCCCCCCNC(=O)[C@H](CO)n3cc(CCCCCN)nn3)CC2)n1	-0.4	nt	25.2	-19.0	nt	84.5*
CC/C(=C(/CC)c1ccc(O)cc1)c1ccc(O)cc1	0.5	0.4	-4.4	nt	1.2	107.0*
c1ccc(-c2cn(C[C@H]3CC[C@H](Cn4cc(-c5ccccn5)nn4)O3)nn2)nc1	i	-4.2	109.1*	-20.6	2.1	0.0
SMILES	BH1578 lux ind	3CLpro inhibitor	SSB-PriA inh	PrP 5UTR inh	PrPC surface inh	PfHsp40 yeast
O=C1CCCN1CCC1CCN(C(=S)Nc2ccc(F)cc2)CC1	nt	-1.1	-3.6	5.9	0.4	98.9*
O=C(OCc1ccccc1)N1CCC2CC1c1c(Cl)cccc12 (stereo unspecified)	1.4	nt	-15.1	-9.8	-5.1	31.8*
CCOc1cccc(/C=N/NC(=O)c2cc(-c3cccn3C)n[nH]2)c1O	-0.4	6.5	nt	8.1	10.2	36.3*
Nc1cc(OCc2ccccc2)ncn1	nt	nt	0.0	nt	nt	nt
O=C(/C=C/c1ccco1)c1cccc([N+](=O)[O-])c1	nt	nt	6.6	5.2	-8.3	27.4*
COc1ccccc1-c1ccc(N2CCN(S(=O)(=O)c3ccc(F)cc3F)CC2)nn1	nt	nt	5.0	nt	nt	nt
O=C(CSc1nnc2ccc(-c3ccncc3)nn12)Nc1ccc(F)cc1F	nt	nt	-4.0	nt	nt	nt
O=C(NC(=S)NCc1ccc2c(c1)OCO2)c1ccccc1	i	9.2	-11.3	-13.6	2.4	51.7*
CCCOc1ccc(N2C(=O)CC(N3CCC(O)(c4cccc(C(F)(F)F)c4)CC3)C2=O)cc1 (stereo unspecified)	i	-2.8	-2.6	-23.8	6.3	28.4*
Cc1cc(C(=O)OCC(=O)NC2CCCC(C)C2C)c(C)o1 (stereo unspecified)	i	nt	-8.4	-5.4	-15.0	61.9*
Cc1ccc(C(=O)NN=Cc2ccc([N+](=O)[O-])s2)cc1	nt	nt	-13.3	nt	nt	nt
O=C(Nc1nnc(-c2ccc(Br)cc2)o1)c1ccc([N+](=O)[O-])s1	nt	nt	-11.0	nt	nt	nt
CC(C)C(NC(=O)/C=C/c1ccc(F)cc1)C(C)C	+	0.4	-4.7	-24.0	2.0	1.8
O/N=C/c1ccccc1OCc1ccc(Cl)cc1	-0.3	5.4	nt	-28.1	3.0	237.0*
C/C(=N\NC(=S)NCc1ccccc1)c1cccc(Br)c1	-0.3	-0.1	nt	-21.2	0.8	135.6*
Cn1c(SCC(=O)c2ccccc2)nnc1C1COc2ccccc2O1 (stereo unspecified)	-0.2	6.7	-12.8	-8.9	5.2	2.7
O=C1NC(c2ccccc2)Nc2c1sc1nc3c(cc21)CCCC3 (stereo unspecified)	nt	nt	-10.0	nt	nt	nt
COc1ccc(C(=O)NC(=S)NNC(=O)c2c(-c3ccccc3)noc2C)cc1OC	0.6	-2.3	-4.2	-13.7	1.2	30.5*
O=S(=O)(c1c(F)cccc1F)N(CCc1ccc(F)cc1)C[C@@H](O)COCc1ccccc1	-0.6	nt	-18.0	0.9	8.1	114.4*
Cc1ccc(CN2CCC(CNC(=O)Nc3ccccc3F)CC2)cc1	2.0	2.0	5.0	-1.3	-5.8	54.6*
O=C(Cn1cnc2ccccc2c1=O)NCCn1nc(-c2ccco2)n(C2CC2)c1=O	nt	nt	-9.0	nt	nt	nt
Cc1ccc(C(=O)Nc2ccc(Cc3ccc(NC(=O)c4ccc(C)cc4)cc3)cc2)cc1	nt	nt	6.0	nt	nt	nt
CC(C(=O)N1CCCC(Cc2nc(C3CC3)no2)C1)n1cccn1 (stereo unspecified)	nt	nt	-16.0	nt	nt	nt
Cc1onc(-c2ccccc2Cl)c1C(=O)N(c1ccc(C(C)C)cc1)C1C=CS(=O)(=O)C1 (stereo unspecified)	nt	nt	6.0	nt	nt	nt
C=CCSc1nnc(-c2cccc3ccccc23)o1	0.6	nt	88.6*	-8.7	-5.1	-0.1
SMILES	BH1578 lux ind	3CLpro inhibitor	SSB-PriA inh	PrP 5UTR inh	PrPC surface inh	PfHsp40 yeast
O=C(O)c1cc2ccccc2cn1	-2.0	nt	75.3*!	-11.3	-0.8	-0.1
Nc1cc(Cl)c2nonc2c1[N+](=O)[O-]	-3.4	0.5	-27.3	-22.0	56.2*	-0.3
Cc1cccc(-n2cnc(C(=O)NNC(=S)Nc3ccc(Cl)cc3)c2)n1	-1.6	0.3	80.0*	-14.6	6.9	0.7
c1cc2c(cc1CNc1ccc(N3CCOCC3)cc1)OCO2	-0.5	nt	47.8*	-65.2	-14.2	0.5
O=C(O)CSc1cccc[n+]1[O-]	-0.3	4.2	-6.2	-13.4	-0.4	-0.1
COC(=O)C(=CNc1cccc2ccccc12)[N+](=O)[O-]	nt	nt	54.6*	nt	nt	nt
CC(=NN=C1NC(=O)CC(C(=O)O)S1)c1ccc(F)cc1 (stereo unspecified)	nt	nt	-0.8	nt	nt	nt
COc1ccc(CCNC(=O)NCC2(Sc3ccccc3)CCOCC2)cc1	nt	nt	11.0	nt	nt	nt
